What all share (assay): DAPPL (digital affinity profiling via proximity ligation, sequencing); 10 mM Tris-HCl pH 7.5, 50 mM NaCl, 1 mM DTT, 4% glycerol, room temperature, 30 min; GST-TFs on glutathione beads, 16-mer random dsDNA library, 0.1% formaldehyde crosslink after washing; high values mean tight binding
Assay [1] concerns the target T1, FEV (Homo sapiens, UniProt Q99581 1-238).
T1 sequence: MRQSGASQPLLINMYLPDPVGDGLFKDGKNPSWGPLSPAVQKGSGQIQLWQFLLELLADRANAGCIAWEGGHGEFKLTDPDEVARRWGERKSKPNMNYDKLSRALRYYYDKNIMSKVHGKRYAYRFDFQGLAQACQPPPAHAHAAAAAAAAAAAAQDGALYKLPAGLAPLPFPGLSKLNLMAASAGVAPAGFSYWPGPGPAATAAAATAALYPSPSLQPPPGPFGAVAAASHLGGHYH
To be noted: protein: recombinant; tags: N-terminal GST; dsDNA, one strand shown. Put shortly: (§1)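 Binding signal is defined as a hexamer's read frequency for one factor over its frequency for the tag-only sample. To obtain reads, GST-fused human transcription factors were expressed in yeast, captured on glutathione beads, barcoded with DNA and pooled with that sample. Pools met 200 nmole of a 16-mer random double-stranded DNA library in Tris/NaCl/DTT/glycerol buffer for 30 min at room temperature before washing, 0.1% formaldehyde crosslinking, proximity ligation (BsaI/T4 ligase, 1 h, 37 °C), PCR and Illumina NextSeq500 sequencing.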

For assay [2], the target named is ETV5 (Homo sapiens, UniProt P41161 1-510). To be noted: protein: recombinant; tags: N-terminal GST; dsDNA, one strand shown. Put shortly:
as §1

Assay [3] addresses HSF1 (Homo sapiens, UniProt Q00613 1-529). To be noted: protein: recombinant; tags: N-terminal GST; chain copies: 3; dsDNA, one strand shown. In outline: as §1
Assay [4] has as its target T2, SPIC (Homo sapiens, UniProt Q8N5J4 1-248).
T2 sequence: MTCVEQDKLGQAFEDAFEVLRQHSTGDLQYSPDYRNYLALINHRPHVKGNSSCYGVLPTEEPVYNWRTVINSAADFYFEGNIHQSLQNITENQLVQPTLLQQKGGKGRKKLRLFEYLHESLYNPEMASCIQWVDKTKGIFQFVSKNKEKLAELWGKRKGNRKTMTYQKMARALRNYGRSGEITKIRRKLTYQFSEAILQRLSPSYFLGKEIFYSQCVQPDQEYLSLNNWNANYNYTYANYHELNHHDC
The note with it: protein: recombinant; tags: N-terminal GST; dsDNA, one strand shown. In outline:
as §1

Assay [5] has as its target ELF4 (Homo sapiens, UniProt Q99607 1-663). To be noted: protein: recombinant; tags: N-terminal GST; dsDNA, one strand shown. Put shortly:
as §1

The target of assay [6] is T3, ELK4 (Homo sapiens, UniProt P28324-2 1-405).
T3 sequence: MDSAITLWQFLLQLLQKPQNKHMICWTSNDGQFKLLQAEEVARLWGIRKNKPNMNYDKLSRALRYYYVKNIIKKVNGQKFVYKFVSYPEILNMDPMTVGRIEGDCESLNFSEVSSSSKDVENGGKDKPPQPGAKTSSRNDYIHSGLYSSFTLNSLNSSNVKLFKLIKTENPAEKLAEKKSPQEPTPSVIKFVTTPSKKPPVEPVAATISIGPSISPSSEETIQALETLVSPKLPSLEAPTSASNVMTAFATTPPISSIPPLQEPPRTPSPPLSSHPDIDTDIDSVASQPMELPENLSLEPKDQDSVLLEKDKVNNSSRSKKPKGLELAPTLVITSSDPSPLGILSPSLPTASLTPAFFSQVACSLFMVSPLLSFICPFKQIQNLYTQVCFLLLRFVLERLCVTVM
To be noted: protein: recombinant; tags: N-terminal GST; dsDNA, one strand shown. Put shortly:
as §1

The target in assay [7] is T4, ETV2 (Homo sapiens, UniProt O00321 1-342).
T4 sequence: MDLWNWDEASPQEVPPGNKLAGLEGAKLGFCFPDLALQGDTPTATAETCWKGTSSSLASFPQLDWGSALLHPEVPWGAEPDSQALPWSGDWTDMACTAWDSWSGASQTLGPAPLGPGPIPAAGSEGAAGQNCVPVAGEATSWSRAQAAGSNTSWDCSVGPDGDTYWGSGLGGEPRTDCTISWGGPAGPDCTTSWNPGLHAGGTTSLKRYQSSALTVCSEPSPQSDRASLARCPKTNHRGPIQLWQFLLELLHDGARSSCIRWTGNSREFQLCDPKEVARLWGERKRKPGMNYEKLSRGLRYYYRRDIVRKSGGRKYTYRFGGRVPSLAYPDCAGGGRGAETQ
The note with it: protein: recombinant; tags: N-terminal GST; dsDNA, one strand shown. In outline:
as §1

In assay [8] the target is T5, ELF3 (Homo sapiens, UniProt P78545 1-371).
T5 sequence: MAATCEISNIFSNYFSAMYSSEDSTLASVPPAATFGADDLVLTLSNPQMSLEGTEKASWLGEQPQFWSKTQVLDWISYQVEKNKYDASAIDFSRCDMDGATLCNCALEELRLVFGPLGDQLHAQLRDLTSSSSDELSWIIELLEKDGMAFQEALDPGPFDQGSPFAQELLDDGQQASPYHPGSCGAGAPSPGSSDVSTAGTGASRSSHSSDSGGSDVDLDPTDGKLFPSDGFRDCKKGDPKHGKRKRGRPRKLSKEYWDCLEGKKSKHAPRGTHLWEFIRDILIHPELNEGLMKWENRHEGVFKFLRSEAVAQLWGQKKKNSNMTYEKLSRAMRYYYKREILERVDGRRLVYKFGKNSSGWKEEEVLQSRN
To be noted: protein: recombinant; tags: N-terminal GST; dsDNA, one strand shown. Put shortly: as §1

Assay [9] has as its target CRX (Homo sapiens, UniProt O43186 1-299). The note with it: protein: recombinant; tags: N-terminal GST; dsDNA, one strand shown. In outline: as §1
Assay [10] addresses ETV1 (Homo sapiens, UniProt P50549 1-477). To be noted: protein: recombinant; tags: N-terminal GST; dsDNA, one strand shown. In outline: as §1
For assay [11], the target named is T6, ERF (Homo sapiens, UniProt P50548 1-548).
T6 sequence: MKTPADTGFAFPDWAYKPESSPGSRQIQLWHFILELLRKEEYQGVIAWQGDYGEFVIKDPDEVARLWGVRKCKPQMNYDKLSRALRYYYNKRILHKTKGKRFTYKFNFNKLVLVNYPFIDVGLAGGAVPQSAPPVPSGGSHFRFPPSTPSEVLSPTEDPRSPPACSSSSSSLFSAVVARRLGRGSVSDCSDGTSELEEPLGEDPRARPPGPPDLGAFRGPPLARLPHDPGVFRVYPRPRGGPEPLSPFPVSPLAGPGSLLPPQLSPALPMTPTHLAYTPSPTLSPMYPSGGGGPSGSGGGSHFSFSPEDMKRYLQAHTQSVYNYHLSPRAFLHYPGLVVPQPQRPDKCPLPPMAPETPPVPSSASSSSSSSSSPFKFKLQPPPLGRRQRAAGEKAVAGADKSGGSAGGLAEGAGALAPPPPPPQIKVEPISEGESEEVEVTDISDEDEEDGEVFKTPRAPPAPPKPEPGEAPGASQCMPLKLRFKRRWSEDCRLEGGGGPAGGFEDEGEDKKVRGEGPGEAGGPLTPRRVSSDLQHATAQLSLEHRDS
The note with it: protein: recombinant; tags: N-terminal GST; dsDNA, one strand shown. In outline: as §1

In assay [12] the target is T7, ETV3L (Homo sapiens, UniProt Q6ZN32 1-361).
T7 sequence: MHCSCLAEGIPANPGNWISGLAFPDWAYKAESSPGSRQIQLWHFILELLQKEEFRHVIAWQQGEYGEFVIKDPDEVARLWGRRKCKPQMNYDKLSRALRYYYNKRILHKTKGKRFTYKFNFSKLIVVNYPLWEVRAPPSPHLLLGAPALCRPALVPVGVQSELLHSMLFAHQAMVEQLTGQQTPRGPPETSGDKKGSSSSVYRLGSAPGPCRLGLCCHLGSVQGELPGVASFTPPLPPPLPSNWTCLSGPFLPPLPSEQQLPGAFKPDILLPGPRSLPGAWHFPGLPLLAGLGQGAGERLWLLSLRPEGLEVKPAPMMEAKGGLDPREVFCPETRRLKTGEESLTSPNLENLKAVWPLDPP
To be noted: protein: recombinant; tags: N-terminal GST; dsDNA, one strand shown. In outline:
as §1

Assay [13] addresses T8, ETS2 (Homo sapiens, UniProt P15036 1-469).
T8 sequence: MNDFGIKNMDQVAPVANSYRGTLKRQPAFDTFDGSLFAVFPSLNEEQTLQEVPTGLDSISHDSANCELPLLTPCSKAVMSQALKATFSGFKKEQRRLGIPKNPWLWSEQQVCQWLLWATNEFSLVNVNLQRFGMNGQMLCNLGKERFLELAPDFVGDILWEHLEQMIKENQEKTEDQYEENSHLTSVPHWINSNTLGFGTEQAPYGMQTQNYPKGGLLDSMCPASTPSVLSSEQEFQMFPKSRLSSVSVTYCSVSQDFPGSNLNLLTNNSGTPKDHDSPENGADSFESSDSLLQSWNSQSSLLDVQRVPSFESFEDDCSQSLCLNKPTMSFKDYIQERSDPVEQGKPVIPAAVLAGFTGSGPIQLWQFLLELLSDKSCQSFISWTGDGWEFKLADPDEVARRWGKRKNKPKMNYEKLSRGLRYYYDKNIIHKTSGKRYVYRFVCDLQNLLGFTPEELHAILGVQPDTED
The note with it: protein: recombinant; tags: N-terminal GST; dsDNA, one strand shown. Put shortly: as §1

For assay [14], the target named is T9, SPDEF (Homo sapiens, UniProt O95238 1-335).
T9 sequence: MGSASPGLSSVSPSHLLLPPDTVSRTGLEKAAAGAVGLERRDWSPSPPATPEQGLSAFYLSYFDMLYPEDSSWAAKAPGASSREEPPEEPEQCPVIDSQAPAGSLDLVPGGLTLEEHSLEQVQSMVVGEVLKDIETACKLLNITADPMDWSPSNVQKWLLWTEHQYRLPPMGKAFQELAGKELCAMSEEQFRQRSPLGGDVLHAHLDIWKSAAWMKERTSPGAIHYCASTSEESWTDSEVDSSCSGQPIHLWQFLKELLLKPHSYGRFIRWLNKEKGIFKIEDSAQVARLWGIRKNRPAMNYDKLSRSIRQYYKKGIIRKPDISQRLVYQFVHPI
To be noted: protein: recombinant; tags: N-terminal GST; dsDNA, one strand shown. Put shortly: as §1

The target of assay [15] is T10, ETV7 (Homo sapiens, UniProt Q9Y603 1-341).
T10 sequence: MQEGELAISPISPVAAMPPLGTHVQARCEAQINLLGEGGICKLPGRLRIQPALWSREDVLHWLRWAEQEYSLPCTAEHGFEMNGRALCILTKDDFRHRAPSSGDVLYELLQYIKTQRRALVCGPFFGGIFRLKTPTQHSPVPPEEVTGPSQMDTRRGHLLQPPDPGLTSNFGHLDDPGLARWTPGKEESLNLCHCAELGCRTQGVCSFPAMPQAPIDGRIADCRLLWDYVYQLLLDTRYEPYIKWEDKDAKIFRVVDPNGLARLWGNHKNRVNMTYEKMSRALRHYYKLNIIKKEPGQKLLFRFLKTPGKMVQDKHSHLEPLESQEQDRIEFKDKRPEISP
To be noted: protein: recombinant; tags: N-terminal GST; dsDNA, one strand shown. Put shortly: as §1

For assay [16], the target named is T11, ELF5 (Homo sapiens, UniProt Q9UKW6-2 1-255).
T11 sequence: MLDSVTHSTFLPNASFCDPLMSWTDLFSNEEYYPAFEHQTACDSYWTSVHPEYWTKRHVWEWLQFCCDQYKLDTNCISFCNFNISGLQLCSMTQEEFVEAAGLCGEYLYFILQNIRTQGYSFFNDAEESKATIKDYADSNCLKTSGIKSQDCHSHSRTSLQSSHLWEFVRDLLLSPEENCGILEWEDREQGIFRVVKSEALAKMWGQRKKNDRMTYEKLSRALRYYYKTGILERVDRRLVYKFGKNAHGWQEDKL
The note with it: protein: recombinant; tags: N-terminal GST; dsDNA, one strand shown. Put shortly: as §1

In assay [17] the target is T12, ETV3 (Homo sapiens, UniProt P41162-2 1-143).
T12 sequence: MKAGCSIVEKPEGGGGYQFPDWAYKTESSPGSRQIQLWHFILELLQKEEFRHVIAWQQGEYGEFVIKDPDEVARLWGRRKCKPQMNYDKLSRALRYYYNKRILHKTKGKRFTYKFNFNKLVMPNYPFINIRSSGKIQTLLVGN
The note with it: protein: recombinant; tags: N-terminal GST; dsDNA, one strand shown. Put shortly:
as §1

The target of assay [18] is ETV6 (Homo sapiens, UniProt P41212 1-452). The note with it: protein: recombinant; tags: N-terminal GST; dsDNA, one strand shown. In outline:
as §1

CRX, sequence (O43186 whole entry): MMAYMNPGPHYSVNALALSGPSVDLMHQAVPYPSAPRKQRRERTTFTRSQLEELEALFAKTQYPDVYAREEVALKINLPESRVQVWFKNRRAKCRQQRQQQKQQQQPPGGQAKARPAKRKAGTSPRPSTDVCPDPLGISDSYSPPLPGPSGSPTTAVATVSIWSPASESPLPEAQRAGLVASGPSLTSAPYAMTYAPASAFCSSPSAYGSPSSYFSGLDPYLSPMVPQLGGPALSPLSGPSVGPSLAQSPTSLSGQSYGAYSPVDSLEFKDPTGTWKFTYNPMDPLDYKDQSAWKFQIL
ETV5, sequence (P41161 whole entry): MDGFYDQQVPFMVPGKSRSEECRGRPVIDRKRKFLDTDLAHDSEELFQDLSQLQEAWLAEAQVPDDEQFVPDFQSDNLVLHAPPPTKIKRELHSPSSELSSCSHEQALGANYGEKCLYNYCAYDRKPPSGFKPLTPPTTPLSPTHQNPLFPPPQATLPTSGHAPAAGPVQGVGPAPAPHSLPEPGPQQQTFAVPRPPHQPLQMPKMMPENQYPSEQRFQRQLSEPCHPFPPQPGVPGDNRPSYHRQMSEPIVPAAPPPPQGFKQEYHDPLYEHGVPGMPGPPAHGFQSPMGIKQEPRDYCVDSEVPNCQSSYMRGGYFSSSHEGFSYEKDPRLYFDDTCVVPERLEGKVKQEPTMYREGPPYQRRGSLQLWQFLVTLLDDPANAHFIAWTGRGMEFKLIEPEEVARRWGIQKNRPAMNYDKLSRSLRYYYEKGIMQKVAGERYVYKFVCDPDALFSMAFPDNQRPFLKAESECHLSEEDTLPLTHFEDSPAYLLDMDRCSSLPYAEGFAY
ETV1, sequence (P50549 whole entry): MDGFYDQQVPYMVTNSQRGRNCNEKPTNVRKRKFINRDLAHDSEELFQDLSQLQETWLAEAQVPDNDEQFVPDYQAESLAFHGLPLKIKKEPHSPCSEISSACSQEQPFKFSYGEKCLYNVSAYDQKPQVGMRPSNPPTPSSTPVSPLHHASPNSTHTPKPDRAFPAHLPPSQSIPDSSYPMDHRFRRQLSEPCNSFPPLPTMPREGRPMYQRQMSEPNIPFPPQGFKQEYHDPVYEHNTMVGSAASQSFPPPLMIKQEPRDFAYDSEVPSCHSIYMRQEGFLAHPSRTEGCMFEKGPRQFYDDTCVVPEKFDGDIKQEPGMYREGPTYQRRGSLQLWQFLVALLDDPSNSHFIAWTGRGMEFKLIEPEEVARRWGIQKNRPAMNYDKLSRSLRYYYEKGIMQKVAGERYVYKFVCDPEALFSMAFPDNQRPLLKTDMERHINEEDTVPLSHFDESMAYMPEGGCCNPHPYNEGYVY
ETV6, sequence (P41212 whole entry): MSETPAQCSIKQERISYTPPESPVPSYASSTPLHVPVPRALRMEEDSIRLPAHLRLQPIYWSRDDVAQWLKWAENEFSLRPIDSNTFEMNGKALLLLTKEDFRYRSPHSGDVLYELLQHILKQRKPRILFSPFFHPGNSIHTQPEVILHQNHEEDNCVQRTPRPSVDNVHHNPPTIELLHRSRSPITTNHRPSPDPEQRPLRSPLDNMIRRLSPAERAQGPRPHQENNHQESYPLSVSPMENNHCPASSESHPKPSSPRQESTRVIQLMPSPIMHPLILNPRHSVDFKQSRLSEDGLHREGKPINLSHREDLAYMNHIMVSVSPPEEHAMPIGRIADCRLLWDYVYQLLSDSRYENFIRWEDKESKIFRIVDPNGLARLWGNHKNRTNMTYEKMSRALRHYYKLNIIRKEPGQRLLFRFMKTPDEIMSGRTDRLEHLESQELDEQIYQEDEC
ELF4, sequence (Q99607 whole entry): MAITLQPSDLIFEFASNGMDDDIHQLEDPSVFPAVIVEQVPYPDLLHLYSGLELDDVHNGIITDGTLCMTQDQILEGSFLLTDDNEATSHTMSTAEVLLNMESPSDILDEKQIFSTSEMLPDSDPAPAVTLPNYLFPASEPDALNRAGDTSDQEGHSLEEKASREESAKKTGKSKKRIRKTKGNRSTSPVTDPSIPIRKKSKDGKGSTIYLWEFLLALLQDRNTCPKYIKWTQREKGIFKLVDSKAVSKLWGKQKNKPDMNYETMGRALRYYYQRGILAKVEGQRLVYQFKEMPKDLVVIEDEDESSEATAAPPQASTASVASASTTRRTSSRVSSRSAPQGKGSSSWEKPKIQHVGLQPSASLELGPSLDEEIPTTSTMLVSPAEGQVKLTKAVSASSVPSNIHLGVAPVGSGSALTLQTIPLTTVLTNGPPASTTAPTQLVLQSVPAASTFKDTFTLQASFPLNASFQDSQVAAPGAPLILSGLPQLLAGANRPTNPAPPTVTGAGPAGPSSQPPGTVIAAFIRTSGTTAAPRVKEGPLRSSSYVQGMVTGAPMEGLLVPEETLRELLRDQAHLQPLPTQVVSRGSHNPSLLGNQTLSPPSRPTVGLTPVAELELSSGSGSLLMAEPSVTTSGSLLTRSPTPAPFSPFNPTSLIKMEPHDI
HSF1, sequence (Q00613 whole entry): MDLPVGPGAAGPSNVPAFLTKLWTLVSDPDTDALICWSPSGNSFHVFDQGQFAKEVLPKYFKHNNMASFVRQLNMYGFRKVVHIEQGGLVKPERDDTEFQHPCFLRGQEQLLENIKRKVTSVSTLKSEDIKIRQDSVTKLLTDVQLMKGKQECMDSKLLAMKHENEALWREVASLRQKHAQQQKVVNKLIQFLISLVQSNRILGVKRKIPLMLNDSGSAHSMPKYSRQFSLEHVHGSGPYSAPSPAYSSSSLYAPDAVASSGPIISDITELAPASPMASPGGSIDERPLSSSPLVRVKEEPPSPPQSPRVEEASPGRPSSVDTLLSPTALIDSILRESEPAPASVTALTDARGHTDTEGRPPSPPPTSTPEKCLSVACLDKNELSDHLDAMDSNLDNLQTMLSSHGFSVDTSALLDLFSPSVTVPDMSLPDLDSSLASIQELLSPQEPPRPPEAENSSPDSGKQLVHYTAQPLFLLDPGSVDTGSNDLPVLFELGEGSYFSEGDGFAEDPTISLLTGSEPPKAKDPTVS

As to CTCTGT, the binding signal in assay [1] was 1.39 fold enrichment (6-mer frequency, TF over GST control); in assay [2], 1.42 fold enrichment (6-mer frequency, TF over GST control); in [3] it was 1.15 fold enrichment (6-mer frequency, TF over GST control); in [4], 1.5 fold enrichment (6-mer frequency, TF over GST control); in assay [5] it was 1.33 fold enrichment (6-mer frequency, TF over GST control); in assay [6] it was 1.5 fold enrichment (6-mer frequency, TF over GST control). For the same sequence, the binding signal is 1.39 fold enrichment (6-mer frequency, TF over GST control) in [7]; 1.4 fold enrichment (6-mer frequency, TF over GST control) in [8]; 1.18 fold enrichment (6-mer frequency, TF over GST control) in assay [9]; 1.43 fold enrichment (6-mer frequency, TF over GST control) in assay [10]; 1.5 fold enrichment (6-mer frequency, TF over GST control) in [11]; 1.33 fold enrichment (6-mer frequency, TF over GST control) in assay [12]. Besides, the binding signal was 1.5 fold enrichment (6-mer frequency, TF over GST control) in assay [13]; 1.45 fold enrichment (6-mer frequency, TF over GST control) in assay [14]; 1.43 fold enrichment (6-mer frequency, TF over GST control) in assay [15]; 1.37 fold enrichment (6-mer frequency, TF over GST control) in [16]; 1.43 fold enrichment (6-mer frequency, TF over GST control) in assay [17]; 1.44 fold enrichment (6-mer frequency, TF over GST control) in assay [18].

The record behind these values is PMC7862700, “An all-to-all approach to the identification of sequence-specific readers for epigenetic DNA modifications on cytosine”.
